Records with an inconclusive call do not appear. Active and inactive are the calls of the source. Unless noted, the call rests on the fitted dose curve.
Assays:
[1] = qHTS for Inhibitors of the Functional Ribonucleoprotein Complex (vRNP) of Lassa (LASV) Arenavirus: LASV Primary Screen - GLuc reporter signal (AID 1347082; calls by dose curve; tested in HEK293 reporter line; further: nearly all actives have a fitted effect of over 60% in size; further: potency means the concentration at half of the fitted maximal effect; on activity change, negative = inhibition: on the % scale 0 is the no-effect control and ±100 the full control effect)
[2] = qHTS for Inhibitors of the Functional Ribonucleoprotein Complex (vRNP) of Lassa (LASV) Arenavirus: Viability assay - alamar blue signal for LASV Primary Screen (AID 1347083; calls by dose curve; tested in HEK293 reporter line; further: nearly all actives have a fitted effect of over 80% in size; further: potency means the concentration at half of the fitted maximal effect)
[3] = target: Nucleoprotein (Lymphocytic choriomeningitis virus (strain Armstrong)) (UniProt P09992); test: qHTS for Inhibitors of the Functional Ribonucleoprotein Complex (vRNP) of Lymphocytic Choriomeningitis Arenaviruses (LCMV): LCMV Primary Screen - GLuc reporter signal (AID 1347086); further: nearly all actives have a fitted effect of over 70% in size; further: potency means the concentration at half of the fitted maximal effect; on activity change, negative = inhibition: on the % scale 0 is the no-effect control and ±100 the full control effect
[4] = tested on: CRL-7250; test: qHTS assay to identify novel small-molecules to repurpose for Merkel cell carcinoma treatment (AID 1296009; active means well fitted curve in the direction sought with a large enough effect; an effect the other way counts as inactive or inconclusive; further: nearly all actives have a fitted effect of over 60% in size); conditions: MCC and control cell lines, CellTiter-Glo viability, 72 h; series mostly up to 92 µM
Procedure, shortened: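 Cells exposed to NPC (8-point) and MIPE (11-point) compound dilutions for 72 hr at 37 degree celsius; viability read by CellTiter-Glo luminescence, normalized to no-cell and DMSO in-plate controls.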

[5] = target: ATP-dependent 6-phosphofructokinase (Trypanosoma brucei brucei) (UniProt O15648); test: qHTS Validation Assay to Find Inhibitors of T. brucei phosphofructokinase (AID 485368; active means well fitted curve in the direction sought with a large enough effect; an effect the other way counts as inactive or inconclusive); conditions: T. brucei PFK enzyme assay, qHTS 7-point titration; at 57.5 µM (top of the series)
Procedure, shortened: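 Activity was read as ADP production by luminescence (ADP-Glo) after 45 min at room temperature. The enzyme was 1.25nM PFK in 0.1M TEA pH 8.0 with 0.5 mM F6P, 0.1mM ATP and 5 mM MgCl2. Compounds were titrated up to 57 uM and % activity normalized to no-enzyme and full-enzyme controls.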

[6] = target: Ubiquitin carboxyl-terminal hydrolase 1 (Homo sapiens) (UniProt O94782); test: Inhibitors of USP1/UAF1: Pilot qHTS (AID 504865; active means well fitted curve in the direction sought with a large enough effect; an effect the other way counts as inactive or inconclusive;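 further: rhodamine fluorescence freed from ubiquitin-rhodamine substrate followed over time; top concentration of the series differs between compounds; on the % scale 0 is the no-effect control and ±100 the full control effect; nearly all actives have a fitted effect of over 35% in size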)
Procedure, shortened: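 USP1/UAF1 complex (1nM) preincubated with compound 15 min at room temperature, then Ub-Rho substrate (150nM final) added. Fluorescence read kinetically at 480/540 nm, 6 reads every 60 seconds. Buffer: 50mM HEPES pH 7.8, 0.5mM EDTA, 0.1 mg/ml BSA, 1mM TCEP, 0.01% Tween-20.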

[7] = S16 Schwann cell PMP22 intronic element beta-lactamase assay (AID 624044);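 further: 0% = DMSO and -100% = potassium clavulanate positive control; nearly all actives have a fitted effect of over 15% in size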
Procedure, shortened: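 Rat S16 Schwann cells with beta-Lac driven by a PMP22 intronic element, compound-treated 24 h at 37 °C. LiveBLAzer FRET B/G read: 460 nm normalized to potassium clavulanate vs DMSO; 535 nm FRET as viability; concentration-effect curves classified.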

[8] = HTS Assay for Allosteric Antagonists of the Human D2 Dopamine Receptor: Hit Validation in HTRF (AID 624455; active means well fitted curve in the direction sought with a large enough effect; an effect the other way counts as inactive or inconclusive;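 further: stable D1 dopamine receptor cell line scored for blocking the D1 response; on the % scale 0 is the no-effect control and ±100 the full control effect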)
Procedure, shortened: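 Hits were examined in an HTRF assay using cells stably expressing the D1 dopamine receptor, scoring inhibition of the D1-mediated response. The preceding primary screen tracked calcium flux after an EC80 dopamine addition in force-coupled, inducible Hek293 Trex D2 cells.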

[9] = target: Arylsulfatase A (Homo sapiens) (UniProt P15289); test: qHTS screen for enhancers of Arylsulfatase A (ASA1): LOPAC Validation Assay (AID 720538; active means well fitted curve in the direction sought with a large enough effect; an effect the other way counts as inactive or inconclusive; further: 0% is about no effect)
Procedure, shortened: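 SV40-transformed skin fibroblasts from an MLD patient (ASA-I179S) were treated with compounds for 48h at 37 degree C, then lysed with 0.5mM pNCS final substrate for 14h at room temperature; NaOH stop, fluorescence read (Ex=525 nm; Em=598 nm).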

[10] = qHTS for Inhibitors of the Functional Ribonucleoprotein Complex (vRNP) of Lymphocytic Choriomeningitis Arenaviruses (LCMV): Viability assay - alamar blue signal for LCMV Primary Screen (AID 1347085; calls by dose curve; tested in HEK293 reporter line; further: nearly all actives have a fitted effect of over 80% in size; further: potency means the concentration at half of the fitted maximal effect)
[11] = Cytotoxicity counterscreen for inhibitors of SARS-CoV-2 cell entry (AID 1645845); further: nearly all actives have a fitted effect of over 50% in size
Procedure, shortened: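 Expi293F/hACE2 cells seeded overnight; cpd pin-transferred in DMSO, 1 h preincubation, + media, 48 h 37 C 5% CO2; ATPLite 1step luminescence; normalized to cells and no cells.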

[12] = Primary qHTS to identify inhibitors of SARS-CoV-2 cell entry (AID 1645846); conditions: activity change, negative = inhibition: at 57.1 µM (top of the series) unless noted; further: nearly all actives have a fitted effect of over 45% in size; further: potency means the concentration at half of the fitted maximal effect
Procedure, shortened: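 Luminescence readout (Bright-Glo luciferase) 48 h after pseudoparticle addition. HEK293-ACE2 cells, 1500/well; compound pre-incubation 1 h; Normalized to spike PP and bald PP.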

[13] = qHTS profiling of the MIPE4 collection as inhibitors of Plasmodium falciparum (3D7) proliferation (AID 743344; call rule not given here;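 further: scaled between DMSO vehicle wells and 0.29 µM artemisinin as full inhibition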); conditions: P. falciparum 3D7 in erythrocytes, SYBR Green DNA fluorescence, 72 h; at 28.5 µM (top of the series) unless noted
Procedure, shortened: (§1)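 Erythrocytes infected with P. falciparum (0.3% parasitemia, 2.5% hematocrit) incubated with compounds 72 h at 37 C, 5% CO2. Lysis with saponin/Triton buffer containing SYBR Green I, overnight at room temperature in the dark; DNA fluorescence (485/535 nm) normalised to 0.29 uM artemisinin and DMSO.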

[14] = qHTS profiling of the MIPE4 collection as inhibitors of Plasmodium falciparum (DD2) proliferation (AID 743345; call rule not given here); conditions: P. falciparum Dd2 in erythrocytes, SYBR Green DNA, 72 h; at 28.5 µM (top of the series) unless noted
Procedure, shortened: as §1

[15] = target: Bile acid receptor (Homo sapiens) (UniProt Q96RI1); test: qHTS assay for small molecule agonists of farnesoid X receptor signaling (AID 588527); conditions: HEK293T FXR-UAS-bla, beta-lactamase ratio, 16 h; activation: stronger effect = higher value;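 further: 0% = vehicle basal and 100% = reference agonist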
Procedure, shortened: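 FXR-UAS-bla HEK293T cells (10% dialyzed FBS) preincubated 5-7 h at 37 C, then compounds at up to 92 uM for 16 h at 37 C. CCF4 beta-lactamase read-out after 2 h RT. Normalized to chenodeoxycholic acid (100 uM) and DMSO; Hill fit gave EC50 and efficacy.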

[16] = qHTS profiling of the MIPE4 collection as inhibitors of Plasmodium falciparum (DD2) proliferation (Rep 2) (AID 743346; call rule not given here); conditions: P. falciparum Dd2 in erythrocytes, SYBR Green DNA, 72 h; at 28.5 µM (top of the series) unless noted
Procedure, shortened: as §1

[17] = target: Peroxisome proliferator-activated receptor delta (Homo sapiens) (UniProt Q03181); test: qHTS assay for small molecule agonists of peroxisome proliferator-activated receptor delta signaling (AID 588534);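 further: 0% = DMSO basal wells and 100% = positive control agonist at 10 µM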
Procedure, shortened: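 Cell-based beta-lactamase reporter assay run in agonist mode: cells seeded and incubated 5 hrs at 37 C, compounds added and incubated 18 hrs at 37 C. CCF4 dye fluorescence read after 2 hrs at RT; EC50 and efficacy from Hill fits.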

Chain of Nucleoprotein (Lymphocytic choriomeningitis virus (strain Armstrong)) (P09992 whole entry, looked up): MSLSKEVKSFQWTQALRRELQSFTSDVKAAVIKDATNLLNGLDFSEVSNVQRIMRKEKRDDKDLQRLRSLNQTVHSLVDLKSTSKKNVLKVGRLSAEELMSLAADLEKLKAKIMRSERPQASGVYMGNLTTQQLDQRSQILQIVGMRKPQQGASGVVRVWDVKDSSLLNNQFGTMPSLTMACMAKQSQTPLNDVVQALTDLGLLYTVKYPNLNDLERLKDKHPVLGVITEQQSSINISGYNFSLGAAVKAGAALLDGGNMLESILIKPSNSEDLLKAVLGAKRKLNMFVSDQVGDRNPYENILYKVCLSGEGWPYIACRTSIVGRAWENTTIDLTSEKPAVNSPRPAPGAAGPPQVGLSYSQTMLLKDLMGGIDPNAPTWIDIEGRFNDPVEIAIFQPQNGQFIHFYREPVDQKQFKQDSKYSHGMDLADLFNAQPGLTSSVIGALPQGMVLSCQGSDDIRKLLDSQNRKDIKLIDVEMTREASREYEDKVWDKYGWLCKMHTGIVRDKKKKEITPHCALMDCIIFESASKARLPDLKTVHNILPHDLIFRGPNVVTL
Chain of Bile acid receptor (Homo sapiens) (Q96RI1 whole entry, looked up): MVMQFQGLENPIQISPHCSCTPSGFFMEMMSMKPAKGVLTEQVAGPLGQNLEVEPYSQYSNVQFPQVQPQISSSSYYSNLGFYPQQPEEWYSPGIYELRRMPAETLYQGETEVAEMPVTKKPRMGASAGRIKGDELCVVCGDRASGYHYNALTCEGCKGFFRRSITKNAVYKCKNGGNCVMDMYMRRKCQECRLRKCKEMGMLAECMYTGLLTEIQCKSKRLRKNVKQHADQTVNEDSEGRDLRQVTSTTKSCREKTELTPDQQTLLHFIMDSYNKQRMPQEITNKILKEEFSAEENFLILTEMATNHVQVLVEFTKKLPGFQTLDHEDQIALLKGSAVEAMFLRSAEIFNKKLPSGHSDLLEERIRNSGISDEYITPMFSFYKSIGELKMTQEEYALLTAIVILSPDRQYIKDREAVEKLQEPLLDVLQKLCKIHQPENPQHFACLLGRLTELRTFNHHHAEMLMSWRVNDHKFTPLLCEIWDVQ
Chain of ATP-dependent 6-phosphofructokinase (Trypanosoma brucei brucei) (O15648 whole entry, looked up): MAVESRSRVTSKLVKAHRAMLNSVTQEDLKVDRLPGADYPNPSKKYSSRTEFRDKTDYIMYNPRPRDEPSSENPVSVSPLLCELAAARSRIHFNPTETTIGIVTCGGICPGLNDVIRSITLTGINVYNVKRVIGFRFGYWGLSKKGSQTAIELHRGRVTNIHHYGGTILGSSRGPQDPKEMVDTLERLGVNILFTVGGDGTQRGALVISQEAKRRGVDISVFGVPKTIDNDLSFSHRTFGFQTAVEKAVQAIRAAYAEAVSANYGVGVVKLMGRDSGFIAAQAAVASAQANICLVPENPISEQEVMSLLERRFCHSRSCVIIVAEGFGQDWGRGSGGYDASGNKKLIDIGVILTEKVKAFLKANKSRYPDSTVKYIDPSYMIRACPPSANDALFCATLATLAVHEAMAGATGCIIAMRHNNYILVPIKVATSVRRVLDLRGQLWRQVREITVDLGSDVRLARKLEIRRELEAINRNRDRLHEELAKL
Chain of Ubiquitin carboxyl-terminal hydrolase 1 (Homo sapiens) (O94782 whole entry, looked up): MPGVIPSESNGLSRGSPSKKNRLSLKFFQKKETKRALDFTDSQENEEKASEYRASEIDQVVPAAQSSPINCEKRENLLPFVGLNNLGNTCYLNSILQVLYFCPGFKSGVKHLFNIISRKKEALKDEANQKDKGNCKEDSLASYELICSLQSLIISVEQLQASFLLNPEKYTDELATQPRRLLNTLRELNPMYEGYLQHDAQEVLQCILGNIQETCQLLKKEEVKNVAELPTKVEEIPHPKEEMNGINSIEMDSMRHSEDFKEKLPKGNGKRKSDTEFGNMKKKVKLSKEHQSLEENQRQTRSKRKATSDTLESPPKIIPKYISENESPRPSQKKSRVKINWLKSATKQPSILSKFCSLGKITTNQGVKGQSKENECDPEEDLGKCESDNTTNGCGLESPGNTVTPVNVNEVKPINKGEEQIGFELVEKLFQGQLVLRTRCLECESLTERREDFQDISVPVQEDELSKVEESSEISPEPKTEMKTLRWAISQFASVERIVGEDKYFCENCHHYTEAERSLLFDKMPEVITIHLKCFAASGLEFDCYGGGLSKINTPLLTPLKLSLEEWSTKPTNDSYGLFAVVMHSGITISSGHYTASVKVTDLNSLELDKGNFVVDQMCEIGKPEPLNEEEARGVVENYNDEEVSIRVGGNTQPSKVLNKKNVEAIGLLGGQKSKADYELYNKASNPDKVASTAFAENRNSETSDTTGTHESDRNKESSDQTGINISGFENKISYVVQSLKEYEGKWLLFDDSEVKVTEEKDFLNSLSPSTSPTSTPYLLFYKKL
Chain of Peroxisome proliferator-activated receptor delta (Homo sapiens) (Q03181 whole entry, looked up): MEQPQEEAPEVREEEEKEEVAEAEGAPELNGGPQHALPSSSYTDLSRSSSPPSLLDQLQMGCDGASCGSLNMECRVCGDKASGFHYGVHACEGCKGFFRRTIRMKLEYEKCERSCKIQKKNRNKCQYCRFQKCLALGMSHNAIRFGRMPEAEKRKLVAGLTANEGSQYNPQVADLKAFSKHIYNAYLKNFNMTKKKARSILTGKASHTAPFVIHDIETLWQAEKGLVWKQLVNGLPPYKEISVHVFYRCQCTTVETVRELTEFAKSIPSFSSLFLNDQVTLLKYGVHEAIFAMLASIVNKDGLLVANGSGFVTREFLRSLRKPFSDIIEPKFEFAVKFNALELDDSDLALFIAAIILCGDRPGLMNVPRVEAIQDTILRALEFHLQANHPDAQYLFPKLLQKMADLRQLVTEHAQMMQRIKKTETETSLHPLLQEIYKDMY
Chain of Arylsulfatase A (Homo sapiens) (P15289 whole entry, looked up): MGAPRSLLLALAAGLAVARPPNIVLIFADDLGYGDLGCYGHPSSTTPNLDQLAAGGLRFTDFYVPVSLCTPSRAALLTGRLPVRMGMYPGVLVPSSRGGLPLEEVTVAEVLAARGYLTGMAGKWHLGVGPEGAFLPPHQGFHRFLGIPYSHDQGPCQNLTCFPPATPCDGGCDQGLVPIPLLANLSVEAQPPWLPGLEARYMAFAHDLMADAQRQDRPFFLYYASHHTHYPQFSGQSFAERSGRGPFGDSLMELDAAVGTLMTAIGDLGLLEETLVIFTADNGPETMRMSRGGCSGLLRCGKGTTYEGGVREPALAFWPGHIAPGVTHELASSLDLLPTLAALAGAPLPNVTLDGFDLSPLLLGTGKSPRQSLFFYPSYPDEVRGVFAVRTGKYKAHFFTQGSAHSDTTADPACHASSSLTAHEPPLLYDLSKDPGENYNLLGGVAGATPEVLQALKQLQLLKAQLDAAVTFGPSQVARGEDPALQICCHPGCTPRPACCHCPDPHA

CCC[C@@H](NC(=O)[C@@H]1[C@H]2CCC[C@@H]2CN1C(=O)[C@@H](NC(=O)[C@@H](NC(=O)c1cnccn1)C1CCCCC1)C(C)(C)C)C(=O)C(=O)NC1CC1
inactive: Potency [1] | Potency [2] | Potency [3] | Potency [4]

COc1cc2c(cc1OC)C1CC(=O)C(CC(C)C)CN1CC2 (stereo unspecified)
inactive: outcome [5] | Potency [6] | Potency [7] | outcome [8] | Potency [9] | Potency [1] | Potency [2] | Potency [10] | Potency [3] | Potency [11] | Potency [4]
-3.6%: activity change, negative = inhibition [12]

COc1ccc2cc(-c3nc(-c4ccc(S(C)=O)cc4)[nH]c3-c3ccncc3)ccc2c1 (stereo unspecified)
inactive: Potency [1] | Potency [4]
active: Potency [2] 24.3 µM | Potency [10] 4.85 µM | Potency [3] 17.2 µM | Potency [12] 31.6 µM

CC(C)N(CC[C@H](c1ccccc1)c1cc(CO)ccc1O)C(C)C
81.5%: parasite growth, % of DMSO control [13]
inactive: Potency [1] | Potency [2] | Potency [10] | Potency [3] | Potency [4]
83.7%: parasite growth remaining, % of DMSO control (lower = more inhibition) [14]

COc1cc(F)c(C(C)C)cc1-c1ccc(C(F)(F)F)cc1CN1C(=O)O[C@H](c2cc(C(F)(F)F)cc(C(F)(F)F)c2)[C@@H]1C
inactive: Potency [1] | Potency [11] | Potency [4]
active: Potency [2] 0.0273 µM | Potency [10] 0.0193 µM

COc1cc(NC(=O)c2ccc(-c3ccc(Cl)cc3)o2)cc(OC)c1
-4.11%: activity change, negative = inhibition [12]
inactive: Potency [11] | Potency [4]
active: Potency [1] 34.3 µM | Potency [2] 15.3 µM | Potency [10] 21.7 µM

CC(=O)N1CCN(c2ccc(OCc3nn(C)c(C)c3-c3cccc4c(CCCOc5cccc6ccccc56)c(C(=O)O)n(Cc5cccnc5)c34)cc2)CC1
inactive: Potency [1] | Potency [2] | Potency [3] | Potency [4]

O=C(O)CCCc1c[nH]c2ccccc12
inactive: activation [15] -2.14% | Potency [1] | Potency [2] | Potency [10] | Potency [3] | Potency [4]

Cc1ccccc1C(C(=O)NC1CCCCC1)N(C(=O)CNc1ccc(C#N)cc1)c1cccc(F)c1 (stereo unspecified)
1.58%: activity change, negative = inhibition [12]
inactive: Potency [1] | Potency [2] | Potency [10] | Potency [3] | Potency [11] | Potency [4]

CCCCCCCCCCCCCCCC(=O)O[C@H]1[C@@H](O)[C@@H](O)[C@@H]([C@H](NC(=O)[C@@H]2C[C@@H](CCC)CN2C)[C@H](C)Cl)O[C@@H]1SC
inactive: Potency [1] | Potency [2] | Potency [10] | Potency [3] | Potency [11] | Potency [12] | Potency [4]

O=C(O)C(=O)Nc1cccc(C2=NN=N[N]2)c1
99.9%: parasite growth remaining, % of DMSO control (lower = more inhibition) [14]
82.2%: parasite growth, % of DMSO control [13]
136%: parasite growth, % of control (lower = inhibition) [16]
inactive: Potency [1] | Potency [2] | Potency [10] | Potency [3] | Potency [4]

Cc1cc(O)c2c(c1)C(=O)c1cccc(O)c1C2=O
inactive: activation [15] -2.98% | Potency [17] | Potency [1] | Potency [2] | Potency [10] | Potency [3] | Potency [11] | Potency [4]
-17%: activity change, negative = inhibition [12]
